In PubChem BioAssay AID2732 (Emory University Molecular Libraries Screening Center, 2010) one finds inhibition data, which are given here for 65 molecules.

Molecules are shown by their SMILES. Hit rate of the full screen: of about 220,000 compounds, about 8,200 (3.7%) were called active. The sample holds actives, similar compounds and a random draw of the others, so the mix is not that of the screen. A number with no mark means an inactive call.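 The calls were made as follows: active = compounds that reduced the stress-induced luciferase reporter signal by more than about 70% of percent inhibition (limit read from the data); inactive = the rest.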

The assay in a line: inhibitors of CHOP promoter induction, primary screen, cell-based, unfolded protein response, luciferase reporter (AID 2732).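 Also: 0% = tunicamycin plus vehicle and 100% = wells without tunicamycin.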 The note with it: CHO-K1 CHOP-promoter luciferase, tunicamycin-induced, 15-18 h; at 10 µM; stronger effect = higher value. (In general: In a reporter assay the amount or activity of a reporter protein is the signal.)
What is called inhibition is the change of the read-out against control, counted positive when it falls. As to `C=CC1C(OC2OC(CO)C(O)C(O)C2O)OC=C(C(=O)OC)C1CC1CC(=O)CC(CC(=O)CCc2ccc(O)cc2)O1` (stereo not given), the inhibition is 7.57%.

For the molecule `CC1=C/C(=N\S(=O)(=O)c2ccccc2)C(C(C)C)=CC1=O`, the inhibition is 49.7%.

In the case of `O=c1c(-c2ccccc2)coc2c(CN3CCOCC3)c(O)ccc12`, the inhibition is -10.6%.

As to `NNC(=O)c1oc2nc(-c3ccccc3)cc(-c3ccco3)c2c1N`, the inhibition is -41.2%.

For `Cn1nc(C(F)(F)F)cc1C(=O)O`, the inhibition is 13.6%.

In the case of `CCc1ccc2c(c1)C(c1ccc([N+](=O)[O-])cc1)=NNC(c1ccccc1)=N2`, the inhibition is 93.7% (active).

For the molecule `Cc1ccc(Cc2cnc(NC(=O)/C(C#N)=C/c3ccc(-c4cccc([N+](=O)[O-])c4)o3)s2)cc1`, the inhibition is 93.4% (active).

Regarding `CCOC(=O)C1CCN(C(=O)Nc2ccc(C)c(Cl)c2)CC1`, the inhibition is 1.94%.

Regarding `COc1ccc(SC[C@H](Cc2ccccc2)N2CCN(CCc3ccccc3)CCC2=O)cc1`, the inhibition was 26.9%.

As to `COc1cc(C2C(C#N)=C(C)NC3=C2C(=O)CC(C)(C)C3)ccc1O` (stereo not given), the inhibition is 49.1%.

Turning to `COc1ccccc1Nc1nc(N)nc(CSC(=S)N2CCOCC2)n1`, the inhibition was 9%.

For `O=C(Nc1ccc(F)c(Cl)c1)C1CCN(S(=O)(=O)c2cccnc2)CC1`, the inhibition was 24.3%.

For the molecule `COc1cc(C)c(Cl)cc1S(=O)(=O)n1ccnc1`, the inhibition is 14.6%.

Turning to `O=C(Cc1nc2ccccc2[nH]c1=O)c1ccc(Cl)cc1`, the inhibition is -13.2%.

In the case of `CNC(=O)c1nnc(Cc2ccc(Cl)cc2)o1`, the inhibition is 84.2% (active).

For `Cc1ccc(C)c(S(=O)(=O)N2CCN(CC(=O)Nc3ccc([N+](=O)[O-])cc3)CC2)c1`, the inhibition was 42%.

As to `CC(C)(O)C#Cc1ccc(C(=O)N2CCC(C(N)=O)(N3CCCCC3)CC2)cc1`, the inhibition was 20.2%.

For `CCN(CC)CCCNC(=O)CCc1ccccc1`, the inhibition was 0.68%.

For `C=CCNc1scc(-c2ccccc2)[n+]1CC=C`, the inhibition is -28.4%.

With `Cc1cc(NC(=O)OC(C)C)ccc1-c1ccc(NC(=O)OC(C)C)cc1C`, the inhibition is 25.1%.

`c1ccc(CSc2nnc(-c3ccco3)c(-c3ccco3)n2)cc1`: the inhibition was -37.2%.

In the case of `NC(=O)c1ccc(NC(=O)COC(=O)c2ccc([N+](=O)[O-])cc2)cc1`, the inhibition is 4.31%.

Regarding `COc1cccc(-c2cnc(OC(C)(C)C)nc2OC(C)(C)C)c1`, the inhibition was 91.8% (active).

For `COC(=O)C1=C(C)N(C)C(=S)NC1c1ccccc1` (stereo not given), the inhibition was -6.17%.

Consider `CC1=C/C(=N\OS(=O)(=O)c2ccccc2)C=CC1=O`, for which the inhibition is 108% (active).

For `O=S(=O)(c1ccc(F)cc1)N1CC=C(c2ccccc2)CC1`, the inhibition was 5.87%.

On to `Cc1ccccc1Nc1c(-c2ccccc2)nc2ncccn12`, for which the inhibition was 1.44%.

In the case of `S=C(Nc1cccc(Cl)c1)Nc1ccc2cn[nH]c2c1`, the inhibition is -22.9%.

Consider `Clc1ccc(C[n+]2cc(-c3ccccc3)n3c2CCC3)cc1`, for which the inhibition was 9.23%.

Consider `CCn1c(SCc2ccc(C)cc2)nnc1-c1nn(-c2ccccc2)ccc1=O`, for which the inhibition was 28.9%.

Turning to `O=C(COC(=O)c1ccc[nH]c1=O)Nc1ccc2c(c1)OC(F)(F)O2`, the inhibition was -4.76%.

Regarding `Cc1ccc(OCC(=O)N/N=C\c2ccco2)c(C)c1`, the inhibition was 12.7%.

For the molecule `O=P(O)(CN1CCCCCC1)C1Cc2ccccc2C1`, the inhibition is 4.35%.

Take `O=C1COc2ccc(C(=O)COC(=O)c3cccnc3Cl)cc2N1`: the inhibition is -9.06%.

In the case of `CN(c1ccccc1)S(=O)(=O)c1ccc(Cl)c(C(=O)OCC(=O)NCc2ccco2)c1`, the inhibition was 29.9%.

Turning to `Cc1cc2nnc(SCC(=O)N3CCN(c4ccccc4)CC3)n2c(N)n1`, the inhibition was 23.7%.

Consider `CCCCCC(=O)Nc1ccc(C(=O)N/N=C/c2ccc([N+](=O)[O-])cc2)cc1`, for which the inhibition is 73.8% (active).

For `O=c1oc2ccccc2cc1-c1csc(Nc2ccc(O)cc2)n1`, the inhibition was -72.5%.

Turning to `Cn1nnnc1SCc1cc(=O)[nH]c2ccccc12`, the inhibition was 6.42%.

For `CCC(=O)c1ccc(OCC(=O)Nc2ccc3nc(C)sc3c2)cc1`, the inhibition is 0.17%.

On to `c1ccc2c(NC3C4CC5CC(C4)CC3C5)nc(N3CCOCC3)nc2c1` (stereo not given), for which the inhibition is 83.1% (active).

Take `C/C=N/N(c1ccccc1)c1ccccc1`: the inhibition was 12.3%.

Take `O=C(CCc1ccccc1)NNc1ccc(F)cc1`: the inhibition is 4.92%.

For `Cc1ccc(S(=O)(=O)NCCSc2ccccc2)cc1[N+](=O)[O-]`, the inhibition is 33.3%.

As to `Cc1cc(NC(=O)CSc2nc(C(C)C)nc3sc4c(c23)CCC(C)C4)no1` (stereo not given), the inhibition is 78.5% (active).

`COc1cc(NC(=O)c2ccc(CNc3c(N4CCCC4)c(=O)c3=O)cc2)cc(OC)c1OC`: the inhibition is -0.87%.

For the molecule `O=C(NNc1cc(Cl)cc(Cl)c1)c1c(F)cccc1Cl`, the inhibition is 30.1%.

With `COC(=O)C1=C(C)N(C)C(C)=C(C(=O)OC)C1c1cccc(Br)c1`, the inhibition is 71.4% (active).

With `CSc1nnc(SCc2nc3sc(C(=O)O)c(C)c3c(=O)[nH]2)s1`, the inhibition is 3.13%.

Consider `Cc1cc(C)cc(OCC(=O)Nc2nc3ccc([N+](=O)[O-])cc3s2)c1`, for which the inhibition was 89.4% (active).

On to `Cc1cccc(NC(=O)Nc2cccc(Oc3c(F)c(F)c(F)c(F)c3F)c2)c1`, for which the inhibition is 97.1% (active).

As for `O=C(/C=C/c1ccc(Cl)cc1)Nc1ccc(S(=O)(=O)Nc2ncccn2)cc1`, the inhibition is 15.1%.

In the case of `CCC(=O)c1ccc(OCC(O)CN2CCN(c3cccc(C(F)(F)F)c3)CC2)cc1` (stereo not given), the inhibition is 84.2% (active).

On to `COC(=O)c1cc(N2CCNCC2)nc2ccccc12`, for which the inhibition was 19.8%.

With `CCN1C(=O)/C(=C\N2CCN(c3ccccc3)CC2)SC1=S`, the inhibition is 23.4%.

In the case of `COCc1cc(=O)oc2cc(NS(=O)(=O)c3ccc(C)cc3)ccc12`, the inhibition is 9.01%.

Turning to `CC(C)Cc1nc(N2CCOCC2)c(C#N)c2c1CCC2`, the inhibition was 91.2% (active).

For the molecule `Cc1ccc(-c2csc(NNC(=O)c3ccccc3)n2)cc1`, the inhibition is 21.4%.

Consider `O=C(Nc1ccccc1Cl)c1ccc2nsnc2c1`, for which the inhibition is -20.7%.

In the case of `CC1(C)C2CCC1(C)C(OC(=O)CCn1ccnc1)C2` (stereo not given), the inhibition is 4.53%.

For `CSC1=NCCN1C(=O)Cc1cccc2ccccc12`, the inhibition was 13.7%.

In the case of `O=C(Nc1nc2ccc([N+](=O)[O-])cc2s1)c1ccc(S(=O)(=O)N2CCCc3ccccc32)cc1`, the inhibition is 80.6% (active).

For `CC[C@@H](C)[C@@H](C(=O)N1CCN(C(=O)OC(C)(C)C)CC1)n1cc(CCC(=O)O)nn1`, the inhibition is -7.63%.

Consider `Cc1cc(Nc2ccc(N3CCOCC3)cc2)c2cccc(C)c2n1`, for which the inhibition is -27.9%.

In the case of `Cc1ccc(OCC(=O)N/N=C/c2ccncc2)cc1`, the inhibition was 10%.
